PubChem BioAssay AID1159580 (chemical genetic matrix, 2015)
“And” between values parts separate entries of the source, which are not always exact repeats. Equal entries are not always repeated. Hit rate of the full screen: of about 5,500 compounds, about 2,000 (36%) were called active. Another 18% or so got no clear call; they are omitted. No stated cut-off is given here; in the data, active means normalized growth mostly below about 0.91 (no sharp cut-off); inconclusive means no clear call, values can overlap the other calls; inactive means mostly above about 0.92. The list shows a part of the results.

Experiment: chemical genetic growth profiling, strain panel (AID 1159580);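 further: tested at 20 µM; growth read once vehicle control cultures reached saturation at 30 °C; 1 = growth at the plate median or of vehicle wells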
Conditions: S. cerevisiae deletion strains, growth OD

Measured: normalized growth

CC(=O)Oc1cccc2c1C(=O)c1c(OC(C)=O)cc(C(=O)O)cc1C2=O
inactive: locus YAL013W, strain DEP1, stronger effect = lower value 1 | locus YAL021C, strain ccr4, stronger effect = lower value 0.969 | locus YAL030W, strain snc1, stronger effect = lower value 0.93 | locus YBR009C, strain hhf1, stronger effect = lower value 0.919 | locus YBR021W, strain FUR4, stronger effect = lower value 0.994 | locus YBR023C, strain chs3, stronger effect = lower value 0.918 | locus YBR171W, strain sec66, stronger effect = lower value 0.957 | locus YBR229C, strain ROT2, stronger effect = lower value 1.01 | locus YBR279W, strain paf1, stronger effect = lower value 0.972 | locus YCL011C, strain gbp2, stronger effect = lower value 0.923 | locus YCL016C, strain dcc1, stronger effect = lower value 0.946 | locus YCL069W, strain vba3, stronger effect = lower value 0.951 | locus YCR088W, strain abp1, stronger effect = lower value 0.929 | locus YDL005C, strain med2, stronger effect = lower value 0.943 | locus YDL035C, strain GPR1, stronger effect = lower value 1.01 | locus YDL040C, strain nat1, stronger effect = lower value 0.961 | locus YDL074C, strain BRE1, stronger effect = lower value 1.03 | locus YDL101C, strain DUN1, stronger effect = lower value 1.01 | locus YDL134C, strain PPH21, stronger effect = lower value 1.02 | locus YDL185W, strain tfp1, stronger effect = lower value 0.993 | locus YDR001C, strain nth1, stronger effect = lower value 0.93 | locus YDR137W, strain rgp1, stronger effect = lower value 0.97 | locus YDR150W, strain NUM1, stronger effect = lower value 1 | locus YDR159W, strain sac3, stronger effect = lower value 0.9 | locus YDR162C, strain NBP2, stronger effect = lower value 0.99 | locus YDR195W, strain ref2 0.991 | locus YDR334W, strain swr1, stronger effect = lower value 0.957 | locus YDR335W, strain msn5, stronger effect = lower value 0.949 | locus YDR392W, strain spt3, stronger effect = lower value 0.84 | locus YEL003W, strain gim4, stronger effect = lower value 0.954 | locus YEL037C, strain rad23, stronger effect = lower value 0.962 | locus YEL061C, strain CIN8 (second series), stronger effect = lower value 0.932 | locus YEL061C, strain CIN8, stronger effect = lower value 0.992 | locus YER016W, strain bim1, stronger effect = lower value 0.945 | locus YER111C, strain swi4, stronger effect = lower value 0.963 | locus YER155C, strain BEM2, stronger effect = lower value 1.01 | locus YER167W, strain BCK2, stronger effect = lower value 1 | locus YFR010W, strain ubp6, stronger effect = lower value 0.943 | locus YGL078C, strain dbp3, stronger effect = lower value 1 | locus YGL173C, strain kem1, stronger effect = lower value 0.929 | locus YGL227W, strain vid30, stronger effect = lower value 0.962 | locus YGL248W, strain PDE1, stronger effect = lower value 1.01 | locus YGL253W, strain hxk2, stronger effect = lower value 0.932 | locus YGR078C, strain PAC10, stronger effect = lower value 1 | locus YGR229C, strain SMI1, stronger effect = lower value 1.02 | locus YHR013C, strain ard1, stronger effect = lower value 0.991 | locus YHR027C, strain rpn1, stronger effect = lower value 0.942 | locus YHR030C, strain SLT2, stronger effect = lower value 0.999 and 0.943 | locus YHR079C, strain IRE1, stronger effect = lower value 0.964 | locus YHR129C, strain ARP1, stronger effect = lower value 1.01 | locus YHR142W, strain chs7, stronger effect = lower value 0.939 | locus YIL066C, strain RNR3, stronger effect = lower value 1.02 | locus YIL073C, strain SPO22, stronger effect = lower value 0.995 | locus YIL125W, strain kgd1, stronger effect = lower value 1 | locus YJL095W, strain BCK1, stronger effect = lower value 0.994 and 0.953 | locus YJL115W, strain asf1, stronger effect = lower value 0.939 | locus YJL129C, strain trk1, stronger effect = lower value 1 | locus YJL134W, strain LCB3, stronger effect = lower value 1.01 | locus YJL154C, strain vps35, stronger effect = lower value 0.953 | locus YJL187C, strain SWE1 (second series), stronger effect = lower value 1.01 | locus YJL187C, strain SWE1, stronger effect = lower value 0.931 | locus YJR043C, strain POL32, stronger effect = lower value 0.998 | locus YJR066W, strain TOR1, stronger effect = lower value 0.902
active: locus YAL026C, strain drs2, stronger effect = lower value 0.896 | locus YBL061C, strain skt5, stronger effect = lower value 0.915 | locus YBR231C, strain swc5, stronger effect = lower value 0.874 | locus YCL029C, strain bik1, stronger effect = lower value 0.585 | locus YCL061C, strain MRC1, stronger effect = lower value 0.896 | locus YDL192W, strain arf1, stronger effect = lower value 0.175 | locus YDR069C, strain doa4, stronger effect = lower value 0.865 | locus YDR101C, strain arx1, stronger effect = lower value 0.438 | locus YDR297W, strain sur2, stronger effect = lower value 0.913 | locus YDR318W, strain mcm21, stronger effect = lower value 0.32 | locus YDR388W, stronger effect = lower value 0.171 | locus YDR502C, strain sam2, stronger effect = lower value 0.341 | locus YER015W, strain faa2, stronger effect = lower value 0.92 | locus YER110C, stronger effect = lower value 0.643 | locus YER155C, strain BEM2 (second series), stronger effect = lower value 0.858 | locus YGL086W, strain mad1, stronger effect = lower value 0.337 | locus YGL167C, strain pmr1, stronger effect = lower value 0.906 | locus YGL240W, strain doc1, stronger effect = lower value 0.832 | locus YGR135W, strain pre9, stronger effect = lower value 0.3 | locus YGR252W, strain gcn5, stronger effect = lower value 0.33 | locus YHR079C, strain IRE1 (second series), stronger effect = lower value 0.481 | locus YHR094C, strain hxt1, stronger effect = lower value 0.476 | locus YHR200W, strain rpn10, stronger effect = lower value 0.354 | locus YIR030C, strain dcg1, stronger effect = lower value 0.456 | locus YJL092W, strain hpr5, stronger effect = lower value 0.916 | locus YJL095W, strain BCK1 (second series), stronger effect = lower value 0.909 | locus YJL164C, strain tpk1, stronger effect = lower value 0.875 | locus YJL166W, strain qcr8, stronger effect = lower value 0.871 | locus YJL168C, strain set2, stronger effect = lower value 0.545
